Molecules are shown by their SMILES. Inconclusive results are not listed. Activity calls are given as the source filed them. The call rests on the fitted dose curve; in most records, active means well fitted inhibition curve with a large enough effect; inconclusive means small, poorly fitted or top-dose-only effect; inactive means flat fitted curve, though single readings scatter.

The record followed here is PubChem BioAssay AID2162 (National Center for Advancing Translational Sciences (NCATS), 2009).

For the experiment, the target named is Polyunsaturated fatty acid lipoxygenase ALOX12 (Homo sapiens) (UniProt P18054). The experiment is described as follows: Confirmation qHTS Assay for Inhibitors of 12-hLO (12-human lipoxygenase). The following applies: purified 12-hLO, xylenol orange absorbance; activity change, negative = inhibition: active compounds read low. From the text: Assay Provider: Holman, T.R., University of California, Santa Cruz Screening Center PI: Austin, Christopher P. Screening Center: NIH Chemical Genomics Center Human lipoxygenase 12hLO is a member of the closely related lipoxygenase family of enzymes which catalyze the site-specific oxidation of arachidonic acid to various hormone precursor molecules and as such is a candidate for drug development in a variety of disease areas, such as cancer and inflammation. Inhibition of 12hLO activity was screened by utilizing arachidonic acid as a substrate. The extent of hydroperoxide product formation was measured by a secondary chromogenic reaction in which xylenol orange (XO, Sigma-Aldrich, cat. number 39,818-7) reacts with the ferric ions produced from the reaction between the hydroperoxide and ferrous ions. The Fe(III)-XO complex is characterized with red-shifted absorbance at 560 nm. A purified preparation of human 12hLO was supplied by Professor Ted Holman, University of California, Santa Cruz. This assay includes some confirmation and follow-up compounds for related primary screening assay AID 1452.
Sequence of Polyunsaturated fatty acid lipoxygenase ALOX12 (Homo sapiens) (P18054 whole entry, looked up): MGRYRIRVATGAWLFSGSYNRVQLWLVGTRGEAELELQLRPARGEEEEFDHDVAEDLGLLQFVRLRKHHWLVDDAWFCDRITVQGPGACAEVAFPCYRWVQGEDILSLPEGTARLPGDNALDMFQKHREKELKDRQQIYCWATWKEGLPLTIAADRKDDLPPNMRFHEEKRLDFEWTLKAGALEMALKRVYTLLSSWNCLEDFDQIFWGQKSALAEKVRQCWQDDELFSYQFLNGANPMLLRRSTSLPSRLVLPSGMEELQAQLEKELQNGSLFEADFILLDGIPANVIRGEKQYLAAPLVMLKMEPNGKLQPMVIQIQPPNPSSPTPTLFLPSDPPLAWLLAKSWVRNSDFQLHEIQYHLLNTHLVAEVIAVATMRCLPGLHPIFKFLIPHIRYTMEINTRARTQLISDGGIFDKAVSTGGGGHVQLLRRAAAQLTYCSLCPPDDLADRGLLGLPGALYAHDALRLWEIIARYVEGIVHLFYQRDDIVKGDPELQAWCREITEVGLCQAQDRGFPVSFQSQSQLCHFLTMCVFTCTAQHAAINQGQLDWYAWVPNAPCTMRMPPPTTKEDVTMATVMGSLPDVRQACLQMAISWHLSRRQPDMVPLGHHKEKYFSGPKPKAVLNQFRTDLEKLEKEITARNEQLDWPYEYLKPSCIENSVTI
Assay Protocol: Buffer: 25 mM Hepes pH 7.0, 0.01% Triton X-100. Reagents/Controls: Buffer in columns 3 and 4 as negative control (no enzyme). Substrate solution: 40 uM arachidonic acid (Sigma-Aldrich, St. Louis, MO) final concentration dispensed throughout the plate. Enzyme: 150 nM 12hLO final concentration in columns 1, 2, 5-48. Column 1 is neutral (100% activity). Column 2 contained pin-transferred titration of NDGA (nordihidroguaiaretic acid, Sigma-Aldrich, N 5023, top concentration 20 mM in DMSO, then 1:3 dilution in duplicate). (Dilution factor: 23 nL into 4 uL.) Chromogenic detection reagent (divalent iron/xylenol orange, Fe-XO): 200 uM xylenol orange plus 300 uM ferrous ammonium sulfate prepared freshly in 50 mM sulfuric acid. Assay Steps: Three uL of enzyme were dispensed to 1536-well Greiner black clear bottom plates. Compounds and controls (23 nL) were transferred via Kalypsys PinTool. The plates were incubated for 15 min at room temperature, and then 1 uL of substrate solution was added to start the reaction. After room temperature incubation for 30 minutes, 4 uL of Fe-XO solution was added to each well and the plates were incubated for 30 min. The absorbance at 405 and 573 nm were measured using ViewLux (Perkin-Elmer) High-throughput CCD imager and absorbance protocol settings. The 573-to-405 absorbance ratio was used to compute reaction progress.
(Quantitative high-throughput screening tests each substance at several concentrations.)
For `O=C1C2C3CCCC3=C3CCCC3C2C(=O)N1c1cccc(Cl)c1` (stereo not given), the activity change, negative = inhibition was -9.6% (inactive). As for `CCC(=O)NC(c1ccc(C)cc1)c1ccc2cccnc2c1O` (stereo not given), the Potency was 31.6 µM (active). As for `O=C(Nc1cccc(F)c1)N1CCCC2(CCN(C(=O)c3ccco3)CC2)C1`, the activity change, negative = inhibition was 5.23% (inactive).

In the case of `CCC(=O)NC(c1ccc(F)cc1)c1cc(Cl)c2cccnc2c1O` (stereo not given), the Potency was 15.8 µM (active). In the case of `COc1cccc(-c2nc(NC3CCNCC3)c3ccccc3n2)c1`, the activity change, negative = inhibition was -5.22% (inactive). On to `CNc1oc(-c2cccc3ccccc23)nc1C#N`, for which the Potency is 4.47 µM (active). As to `Cc1c(N/C=C/C(=O)c2cccs2)c(=O)n(-c2ccccc2)n1C`, the activity change, negative = inhibition is -11.2% (inactive).

For `CCCCn1c(NC(C)=O)c(C#N)c2nc3ccccc3nc21`, the activity change, negative = inhibition is -16% (inactive). Take `Oc1ccc2ccccc2c1CNc1cnc2ccccc2c1`: the Potency was 5.01 µM (active). As to `N=c1c(C(=O)NC2CCCC2)cc2c(=O)n3ccccc3nc2n1C1CCCC1`, the activity change, negative = inhibition is -15.4% (inactive). As for `CCC(=O)NC(c1ccc(C)cc1)c1cc([N+](=O)[O-])c2cccnc2c1O` (stereo not given), the Potency is 28.2 µM (active). Same read-out and setting: in the case of `O=C(Nc1nc2n(n1)C(c1ccccc1)CC(c1ccc(Cl)cc1)N2)c1ccco1` (stereo not given) it was 14.1 µM (active). On to `O=C(OCC#CCSc1nnc(-c2cccc3ccccc23)o1)c1ccc(Cl)cc1`, for which the activity change, negative = inhibition is -7.17% (inactive). Turning to `O=C(NCC#CCSc1nnc(-c2cccc3ccccc23)o1)c1cccs1`, the activity change, negative = inhibition is -3.59% (inactive). Consider `NC(=O)c1cccc2c3c([nH]c12)CCCC3`, for which the activity change, negative = inhibition was -10.2% (inactive). Regarding `O=C(c1ccncc1)N1CCC2(CCCN(Cc3nccs3)C2)CC1`, the activity change, negative = inhibition is -1.82% (inactive). For `Oc1ccc(CNc2ccccc2)c2cccnc12`, the Potency is 11.2 µM (active). For the compound `COC(=O)c1ccc(C(=S)N2CCOCC2)cc1`, the activity change, negative = inhibition is -15.6% (inactive).

Turning to `COc1ccccc1CNc1ncncc1-c1ccoc1`, the activity change, negative = inhibition was -18.9% (inactive).

`CCC(=O)NC(c1cccs1)c1cc([N+](=O)[O-])c2cccnc2c1O` (stereo not given): the Potency was 7.94 µM (active). Still for that read-out and setting: the same measure for `Cc1ccc(-c2ccc(/C=C3\C(=O)ON=C3c3ccccc3)o2)c([N+](=O)[O-])c1`: 4.47 µM (active). For `OCC#CCSc1nnc(-c2cccc3ccccc23)o1`, the activity change, negative = inhibition was -15.8% (inactive). Consider `CCC(=O)NC(c1ccco1)c1cc(Cl)c2cccnc2c1O` (stereo not given), for which the Potency is 5.01 µM (active).

For the compound `Cc1cc(/C=N/NC(=O)Cn2c3ccccc3c(=O)c3ccccc32)c(C)n1-c1ccccc1`, the activity change, negative = inhibition was -20.8% (inactive). The same measure, in the same setting: the same measure for `Cc1noc(C)c1-c1nc(N(C)Cc2ccco2)c2ccccc2n1`: -12.2% (inactive). Consider `CCC(=O)NC(c1ccc(C)cc1)c1cc(Cl)c2cccnc2c1O` (stereo not given), for which the Potency was 28.2 µM (active). As for `CC(=O)N1CCN(c2ccc(NCc3ccc(C)cc3)cc2)CC1`, the Potency was 22.4 µM (active).

`CCC(=O)NC(c1ccc(C)s1)c1cc(Cl)c2cccnc2c1O` (stereo not given): the Potency is 39.8 µM (active).

As to `CCCC(=O)NC(c1ccco1)c1cc(Cl)c2cccnc2c1O` (stereo not given), the Potency was 2.82 µM (active). For the compound `Cc1csc(-c2coc3cc(O)cc(C)c3c2=O)n1`, the activity change, negative = inhibition is -12.2% (inactive). As to `COc1ccccc1C(=O)OCC#CCSc1nnc(-c2cccc3ccccc23)o1`, the activity change, negative = inhibition was -4.87% (inactive).

For `COc1ccc(OC)c(NC(=O)NC2(C(F)(F)F)Oc3ccccc3O2)c1`, the activity change, negative = inhibition is -12.7% (inactive). For `Cc1cc(Nc2nnnn2-c2ccccc2)n(-c2ccc(Cl)cc2)n1`, the activity change, negative = inhibition was -12.4% (inactive). Still for that read-out and setting: in the case of `COC(=O)c1ccc2c(c1)C(=O)N(C1CCCCC1)C2=O` it was -2.91% (inactive). Regarding `COc1ccccc1-n1c(SCC(=O)Nc2ccc(C)cc2)nc(O)cc1=O`, the activity change, negative = inhibition is -21% (inactive). For the compound `Cc1ccc(OCC(=O)Nc2ccc(N3CCCC3)cc2)cc1C`, the activity change, negative = inhibition was -27.5% (inactive). Still for that read-out and setting: the same measure for `Nc1cc(-c2ccncc2)c[nH]c1=O`: -18.7% (inactive). On to `CC(=O)N1CCN(c2ccc(NCc3ccc(F)cc3)cc2)CC1`, for which the Potency was 31.6 µM (active). For `Oc1ccccc1C1Nc2cccc3cccc(c23)N1`, the Potency was 39.8 µM (active). As for `CC(=O)N1CCN(c2ccc(NCc3cccs3)cc2)CC1`, the Potency was 44.7 µM (active).
